Experimental data: article PMC7862700, “An all-to-all approach to the identification of sequence-specific readers for epigenetic DNA modifications on cytosine”

Experiments:
Assay in all cases: DAPPL (digital affinity profiling via proximity ligation, sequencing); 10 mM Tris-HCl pH 7.5, 50 mM NaCl, 1 mM DTT, 4% glycerol, room temperature, 30 min; GST-TFs on glutathione beads, 16-mer random dsDNA library, 0.1% formaldehyde crosslink after washing; high values mean tight binding
Conditions in all cases: protein: recombinant; tags: N-terminal GST; dsDNA, one strand shown
FLI1 = target: T1, FLI1 (Homo sapiens, UniProt Q01543 1-452)
T1 sequence: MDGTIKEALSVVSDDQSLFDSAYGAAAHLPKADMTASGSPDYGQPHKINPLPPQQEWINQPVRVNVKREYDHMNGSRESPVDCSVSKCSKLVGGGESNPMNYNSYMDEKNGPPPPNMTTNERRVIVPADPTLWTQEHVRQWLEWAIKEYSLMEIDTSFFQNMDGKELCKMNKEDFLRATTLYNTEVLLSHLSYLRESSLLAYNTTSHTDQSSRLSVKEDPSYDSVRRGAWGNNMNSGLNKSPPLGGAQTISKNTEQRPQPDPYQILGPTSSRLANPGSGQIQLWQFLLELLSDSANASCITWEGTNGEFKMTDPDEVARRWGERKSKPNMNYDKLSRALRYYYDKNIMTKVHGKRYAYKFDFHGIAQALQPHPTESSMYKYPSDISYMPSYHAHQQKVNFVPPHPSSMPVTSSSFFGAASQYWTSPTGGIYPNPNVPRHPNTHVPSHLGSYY
Outline: (§1)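 Sequencing on an Illumina NextSeq500 followed washing, crosslinking with 0.1% formaldehyde, proximity ligation (BsaI/T4 ligase, 1 h, 37 °C) and PCR amplification of pools that had been incubated for 30 min at room temperature with 200 nmole of a random double-stranded 16-mer DNA library in Tris/NaCl/DTT/glycerol buffer. Each pool held DNA-barcoded human transcription factors, expressed in yeast as GST fusions and captured on glutathione beads, plus a tag-only sample. Binding signal is a hexamer's read frequency for a factor divided by its frequency in the tag-only sample.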

ELK1 = target: T2, ELK1 (Homo sapiens, UniProt P19419 1-428)
T2 sequence: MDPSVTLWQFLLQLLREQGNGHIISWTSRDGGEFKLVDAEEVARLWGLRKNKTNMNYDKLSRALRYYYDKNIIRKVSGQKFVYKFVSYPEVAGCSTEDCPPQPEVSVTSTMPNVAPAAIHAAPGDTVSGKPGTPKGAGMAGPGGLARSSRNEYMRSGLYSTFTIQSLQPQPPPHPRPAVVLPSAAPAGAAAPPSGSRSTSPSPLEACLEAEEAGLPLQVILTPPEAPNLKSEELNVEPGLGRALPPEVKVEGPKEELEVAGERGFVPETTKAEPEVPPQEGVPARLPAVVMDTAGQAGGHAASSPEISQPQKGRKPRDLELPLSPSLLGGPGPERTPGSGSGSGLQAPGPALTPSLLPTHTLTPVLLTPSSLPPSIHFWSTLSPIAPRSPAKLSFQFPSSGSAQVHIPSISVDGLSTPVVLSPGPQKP
Outline: as §1

GABPA = target: T3, GABPA (Homo sapiens, UniProt Q06546 1-454)
T3 sequence: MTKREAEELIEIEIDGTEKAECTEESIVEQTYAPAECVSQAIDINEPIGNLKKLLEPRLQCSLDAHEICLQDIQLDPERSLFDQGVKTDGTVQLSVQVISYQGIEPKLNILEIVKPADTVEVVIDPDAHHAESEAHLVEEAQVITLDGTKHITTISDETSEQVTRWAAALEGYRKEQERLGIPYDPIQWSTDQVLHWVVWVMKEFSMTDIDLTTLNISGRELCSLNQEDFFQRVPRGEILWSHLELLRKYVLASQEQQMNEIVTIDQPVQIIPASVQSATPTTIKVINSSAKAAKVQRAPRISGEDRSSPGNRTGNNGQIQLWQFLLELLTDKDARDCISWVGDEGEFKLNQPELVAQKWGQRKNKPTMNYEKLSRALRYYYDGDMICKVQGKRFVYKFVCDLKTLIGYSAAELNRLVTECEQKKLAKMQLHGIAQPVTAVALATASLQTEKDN
Outline: as §1

ERG = target: T4, ERG (Homo sapiens, UniProt P11308 1-479)
T4 sequence: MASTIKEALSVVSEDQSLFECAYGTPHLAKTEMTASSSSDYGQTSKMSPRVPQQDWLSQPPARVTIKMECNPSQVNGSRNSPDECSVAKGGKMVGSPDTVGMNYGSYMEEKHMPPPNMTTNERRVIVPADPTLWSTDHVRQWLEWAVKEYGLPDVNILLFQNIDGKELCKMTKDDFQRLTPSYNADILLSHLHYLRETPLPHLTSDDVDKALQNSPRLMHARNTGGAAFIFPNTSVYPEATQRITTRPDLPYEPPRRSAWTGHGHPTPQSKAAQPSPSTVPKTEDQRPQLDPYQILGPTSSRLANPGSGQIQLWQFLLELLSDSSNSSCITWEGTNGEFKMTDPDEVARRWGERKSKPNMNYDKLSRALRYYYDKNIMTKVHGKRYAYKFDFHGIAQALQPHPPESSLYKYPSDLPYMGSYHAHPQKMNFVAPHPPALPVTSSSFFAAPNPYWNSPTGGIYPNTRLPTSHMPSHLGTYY
Outline: as §1

ELF1 = ELF1 (Homo sapiens, UniProt P32519 1-619)
Outline: as §1

EHF = target: T5, EHF (Homo sapiens, UniProt Q9NZC4 1-300)
T5 sequence: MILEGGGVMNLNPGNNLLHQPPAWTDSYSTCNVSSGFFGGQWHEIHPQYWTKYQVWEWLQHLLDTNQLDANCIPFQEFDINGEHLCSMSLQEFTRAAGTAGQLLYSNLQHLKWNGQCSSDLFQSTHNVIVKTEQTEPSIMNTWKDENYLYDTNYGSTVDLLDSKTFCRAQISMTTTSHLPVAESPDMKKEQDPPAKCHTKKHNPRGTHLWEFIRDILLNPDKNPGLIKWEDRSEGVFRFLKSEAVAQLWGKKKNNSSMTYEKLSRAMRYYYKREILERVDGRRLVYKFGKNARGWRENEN
Outline: as §1

SPI1 = SPI1 (Homo sapiens, UniProt P17947 1-270)
Outline: as §1

SPIB = SPIB (Homo sapiens, UniProt Q01892 1-262)
Outline: as §1

ELK3 = target: T6, ELK3 (Homo sapiens, UniProt P41970 1-407)
T6 sequence: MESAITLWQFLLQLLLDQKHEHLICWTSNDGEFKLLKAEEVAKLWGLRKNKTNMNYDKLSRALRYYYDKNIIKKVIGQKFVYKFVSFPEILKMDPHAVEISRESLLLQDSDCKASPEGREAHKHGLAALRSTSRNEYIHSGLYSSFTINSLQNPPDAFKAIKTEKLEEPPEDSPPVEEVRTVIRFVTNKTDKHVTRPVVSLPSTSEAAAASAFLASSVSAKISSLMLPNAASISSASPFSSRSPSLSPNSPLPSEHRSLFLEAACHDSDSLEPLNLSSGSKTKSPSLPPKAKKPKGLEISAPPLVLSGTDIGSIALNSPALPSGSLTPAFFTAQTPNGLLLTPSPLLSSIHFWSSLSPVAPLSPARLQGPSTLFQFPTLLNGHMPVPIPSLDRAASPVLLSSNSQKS
Outline: as §1

SPIB, sequence (Q01892 whole entry): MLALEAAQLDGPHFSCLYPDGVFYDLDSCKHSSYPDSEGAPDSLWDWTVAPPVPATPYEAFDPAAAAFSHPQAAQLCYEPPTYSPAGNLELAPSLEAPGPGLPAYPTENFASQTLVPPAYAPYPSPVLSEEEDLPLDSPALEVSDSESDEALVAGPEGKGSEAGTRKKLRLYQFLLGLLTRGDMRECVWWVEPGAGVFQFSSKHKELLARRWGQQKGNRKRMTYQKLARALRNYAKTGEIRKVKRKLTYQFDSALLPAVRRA
ELF1, sequence (P32519 whole entry): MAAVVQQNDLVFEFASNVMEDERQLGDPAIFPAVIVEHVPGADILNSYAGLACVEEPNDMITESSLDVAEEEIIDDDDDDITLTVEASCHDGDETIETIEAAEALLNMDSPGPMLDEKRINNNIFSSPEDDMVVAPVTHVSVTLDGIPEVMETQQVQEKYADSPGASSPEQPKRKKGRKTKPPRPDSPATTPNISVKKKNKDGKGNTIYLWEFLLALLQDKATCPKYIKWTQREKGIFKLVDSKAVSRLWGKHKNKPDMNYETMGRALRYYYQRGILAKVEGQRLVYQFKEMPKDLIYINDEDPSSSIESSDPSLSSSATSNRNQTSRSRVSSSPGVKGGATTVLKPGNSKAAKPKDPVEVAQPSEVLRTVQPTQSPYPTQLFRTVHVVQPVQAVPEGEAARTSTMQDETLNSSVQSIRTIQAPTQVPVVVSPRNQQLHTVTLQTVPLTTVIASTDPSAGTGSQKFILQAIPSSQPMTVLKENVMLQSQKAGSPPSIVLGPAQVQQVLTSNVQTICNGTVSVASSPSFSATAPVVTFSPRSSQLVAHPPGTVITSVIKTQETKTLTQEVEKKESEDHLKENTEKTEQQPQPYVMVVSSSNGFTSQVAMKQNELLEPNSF

TGGTCT
binding signal (FLI1): 1.56 fold enrichment (6-mer frequency, TF over GST control) | binding signal (ELK1): 1.69 fold enrichment (6-mer frequency, TF over GST control) | binding signal (GABPA): 1.47 fold enrichment (6-mer frequency, TF over GST control) | binding signal (ERG): 1.49 fold enrichment (6-mer frequency, TF over GST control) | binding signal (ELF1): 1.49 fold enrichment (6-mer frequency, TF over GST control) | binding signal (EHF): 1.66 fold enrichment (6-mer frequency, TF over GST control) | binding signal (SPI1): 1.58 fold enrichment (6-mer frequency, TF over GST control) | binding signal (SPIB): 1.76 fold enrichment (6-mer frequency, TF over GST control) | binding signal (ELK3): 1.65 fold enrichment (6-mer frequency, TF over GST control)
